Inconclusive results are not listed. Calls of active or inactive are those of the source. How the source made its calls, unless noted: active means hit-call score of the fitted dose curve at least 0.9, where 1 is the maximum; inactive means score below 0.9.

The nature of test [1]: ACEA_ER_80hr: ACEA Biosciences xCELLigence Real-Time Cell Analysis on Estrogen Receptor Agonism for Proliferation (AID 2282667; active means hit-call score of the fitted dose curve at least 0.9, where 1 is the maximum). The following applies: T47D proliferation, impedance (xCELLigence), 80 h. The method in brief:
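Real-time electrical impedance tracked growth of the human breast line T47D, with the 80 h post-dosing value used. Dosing spanned eight 1:4 steps down from a 100 uM final top concentration, run in duplicate.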

The nature of test [2]: ATG_CRE_CIS: Attagene CIS-FACTORIAL HepG2 Assay for human cAMP Responsive Element (CRE) binding protein 3 (AID 2282926). The conditions noted are these: HepG2 CRE cis-reporter, Attagene multiplexed mRNA; actives raise or lower the signal. The method in brief: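 Assay format: transient reporter transfection of HepG2, 24 h treatment, total RNA isolation with DNase I step. Reporter abundance read by fluorescence after PCR and capillary separation; DMSO-normalised gain or loss fitting.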

In test [3] the target is CCAAT/enhancer-binding protein beta (Homo sapiens) (UniProt P17676). Put plainly: ATG_C_EBP_CIS: Attagene CIS-FACTORIAL HepG2 Assay for human CCAAT/Enhancer Binding Protein (C/EBP) beta (AID 2282927). The following applies: HepG2 Attagene cis-factorial transcription factor reporter; actives raise or lower the signal. The method in brief: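 HepG2, transient MRTU transfection, 24 h treatment. RT-PCR plus CE fluorescence; DMSO negative control, bidirectional fit.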

Test [4] can be described thus: ATG_CMV_CIS: Attagene CIS-FACTORIAL HepG2 Assay for human CMV (Internal Marker) (AID 2282928).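 Further: endpoint acts as a background internal control marker rather than a target.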 The following applies: HepG2 CMV promoter reporter, transcription factor profiling; actives raise or lower the signal. In a few lines:
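Reporter transcripts from transfected HepG2 cells are isolated after 24 h of chemical dosing, reverse-transcribed and amplified. Fragments labeled with 6-FAM are cut with HpaI and quantified by capillary electrophoresis; DMSO defines baseline.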

The nature of test [5]: ATG_DR4_LXR_CIS: Attagene CIS-FACTORIAL HepG2 Assay for human Liver X Receptor (LXR), DR4 submotif (AID 2282929). The conditions noted are these: HepG2 Attagene DR4 cis-reporter, mRNA transcription; actives raise or lower the signal. In a few lines:
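Transiently transfected HepG2 liver cells; cis-regulated reporters; 24 h dosing. RT-PCR plus CE read-out of reporter mRNA. DMSO baseline, bidirectional curve fitting.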

Test [6] concerns the target Aryl hydrocarbon receptor (Homo sapiens) (UniProt P35869). Put plainly: ATG_Ahr_CIS: Attagene CIS-FACTORIAL HepG2 Assay for human Aryl Hydrocarbon Receptor (Ahr) (AID 2282930). The following applies: HepG2 AhR cis-factorial reporter transcription; actives raise or lower the signal. In a few lines: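 Endogenous factor activity is tracked through cis-promoter reporter units transfected into HepG2 cells. Transcript levels at 24 h are read by fluorescent RT-PCR and capillary electrophoresis, with activity in either direction scored relative to DMSO.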

Test [7] in a line: ATG_AP_1_CIS: Attagene CIS-FACTORIAL HepG2 Assay for human Activator Protein 1 (AP-1) (AID 2282931). The conditions noted are these: HepG2 Attagene cis-factorial AP-1 reporter mRNA; actives raise or lower the signal. The method in brief:
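We transfected HepG2 cells transiently with a set of cis-regulated reporter transcription units, dosed them for 24 h, and quantified reporter mRNA via RT-PCR and capillary electrophoresis, scoring gain or loss of signal relative to DMSO.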

The nature of test [8]: ATG_AP_2_CIS: Attagene CIS-FACTORIAL HepG2 Assay for human Activator Protein 2 (AP-2) (AID 2282932). The conditions noted are these: HepG2 AP-2 cis-reporter, Attagene transcription factor profiling; actives raise or lower the signal. In a few lines:
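Liver-derived HepG2 line, cis-reporter system measuring endogenous factors; 24 h dosing; reporter mRNA detected by fluorescent RT-PCR and capillary electrophoresis.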

For test [9], the target named is Retinoic acid receptor alpha (Homo sapiens) (UniProt P10276). The test is described as follows: ATG_DR5_RAR_CIS: Attagene CIS-FACTORIAL HepG2 Assay for human Retinoic Acid Receptor Alpha (RARE), DR5 submotif (AID 2282934).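 On AC50: reporter responds to endogenous RAR alpha beta and gamma in HepG2 not RARA alone.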 The following applies: HepG2 Attagene cis-factorial RARE DR5 reporter, mRNA; actives raise or lower the signal. In a few lines:
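After 24 h of chemical exposure, transiently transfected HepG2 cells were lysed for total RNA; the DR5-regulated reporter transcript was quantified via RT-PCR and capillary electrophoresis, with activity fitted bidirectionally against DMSO.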

Test [10] is described as follows: ATG_BRE_CIS: Attagene CIS-FACTORIAL HepG2 Assay for human Bone Morphogenetic Protein (BMP) Response Element (BRE) (AID 2282933). The following applies: HepG2 BMP response element reporter, Attagene transcription factor profiling; actives raise or lower the signal. The method in brief:
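A HepG2 multiplex reporter system measured inducible reporter mRNA 24 h post-dosing. Detection: RT-PCR, 6-FAM primer extension, HpaI digestion, capillary electrophoresis. Activity fitted bidirectionally relative to DMSO.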

Aryl hydrocarbon receptor (Homo sapiens), sequence (P35869 whole entry, looked up): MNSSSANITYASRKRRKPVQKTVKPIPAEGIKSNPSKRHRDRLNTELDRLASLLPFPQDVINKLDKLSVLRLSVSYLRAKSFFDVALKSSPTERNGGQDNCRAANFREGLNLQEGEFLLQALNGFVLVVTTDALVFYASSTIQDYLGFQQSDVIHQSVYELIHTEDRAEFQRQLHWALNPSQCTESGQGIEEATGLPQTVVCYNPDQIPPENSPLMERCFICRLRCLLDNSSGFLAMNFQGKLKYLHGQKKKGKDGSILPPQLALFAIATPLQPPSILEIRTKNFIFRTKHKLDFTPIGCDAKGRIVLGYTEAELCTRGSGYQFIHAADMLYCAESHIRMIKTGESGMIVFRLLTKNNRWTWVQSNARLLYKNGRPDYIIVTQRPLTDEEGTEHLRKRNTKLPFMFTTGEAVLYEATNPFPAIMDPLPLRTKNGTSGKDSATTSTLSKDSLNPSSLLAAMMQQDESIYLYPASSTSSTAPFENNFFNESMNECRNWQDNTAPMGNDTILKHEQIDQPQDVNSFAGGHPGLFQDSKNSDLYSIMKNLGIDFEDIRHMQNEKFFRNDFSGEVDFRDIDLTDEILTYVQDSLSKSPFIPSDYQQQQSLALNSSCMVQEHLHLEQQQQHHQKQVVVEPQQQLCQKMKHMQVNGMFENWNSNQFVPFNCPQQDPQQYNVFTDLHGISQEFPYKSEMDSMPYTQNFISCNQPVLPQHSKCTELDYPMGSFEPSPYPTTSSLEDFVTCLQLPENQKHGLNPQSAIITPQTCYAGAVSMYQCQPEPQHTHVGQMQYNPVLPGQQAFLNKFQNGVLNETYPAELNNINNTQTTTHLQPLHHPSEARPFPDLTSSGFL
CCAAT/enhancer-binding protein beta (Homo sapiens), sequence (P17676 whole entry, looked up): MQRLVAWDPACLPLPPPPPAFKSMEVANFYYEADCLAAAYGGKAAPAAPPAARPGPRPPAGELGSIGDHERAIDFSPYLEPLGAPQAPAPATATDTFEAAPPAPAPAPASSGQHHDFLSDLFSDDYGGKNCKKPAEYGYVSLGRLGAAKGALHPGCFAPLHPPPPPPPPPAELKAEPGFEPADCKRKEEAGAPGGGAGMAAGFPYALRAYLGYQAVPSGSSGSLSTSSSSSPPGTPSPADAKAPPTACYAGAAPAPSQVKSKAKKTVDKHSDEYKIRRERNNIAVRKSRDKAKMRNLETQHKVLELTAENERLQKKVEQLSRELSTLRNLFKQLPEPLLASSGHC
Retinoic acid receptor alpha (Homo sapiens), sequence (P10276 whole entry, looked up): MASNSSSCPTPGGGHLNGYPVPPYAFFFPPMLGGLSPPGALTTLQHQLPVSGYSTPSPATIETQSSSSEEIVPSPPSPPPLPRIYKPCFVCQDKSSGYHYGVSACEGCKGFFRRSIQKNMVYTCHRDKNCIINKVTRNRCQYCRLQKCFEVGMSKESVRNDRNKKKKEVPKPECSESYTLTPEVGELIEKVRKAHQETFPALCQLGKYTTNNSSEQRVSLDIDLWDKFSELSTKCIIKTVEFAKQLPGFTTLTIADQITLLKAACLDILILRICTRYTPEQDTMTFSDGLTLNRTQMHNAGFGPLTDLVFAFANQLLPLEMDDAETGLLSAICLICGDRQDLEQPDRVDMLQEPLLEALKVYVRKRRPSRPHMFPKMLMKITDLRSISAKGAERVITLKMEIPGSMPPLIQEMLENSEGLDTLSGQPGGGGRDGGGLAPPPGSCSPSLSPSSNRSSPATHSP

On to `Cc1cc(=O)[nH]c(=O)[nH]1`, for which the result in [1], in test [2], in test [3], in [4], in [5] and in test [6] was inactive. Moreover, the compound was classed as inactive in [7], in [8] and in test [9].

For `CCCCOC(=O)C(C)CC` (centres undefined), the outcome in test [1], in [2], in test [3], in [4], in [5] and in test [6] was inactive. Further, the compound was classed as inactive in test [7], in test [10] and in test [9].

For `O=C(O)/C=C/c1ccccc1`, the AC50 in test [1] was 2.06 µM (active). The compound was classed as inactive in test [2], in test [3], in test [4], in test [5], in [6] and in [7]. The result in test [10] and in test [9] was inactive.

As for `C=C(C)[C@@H]1CC=C(C)CC1`, the call in test [1], in test [2], in test [3], in test [4], in [5] and in [6] was inactive. The outcome in test [7] and in [10] was inactive.

As to `C=CCCCCCCCCC=O`, the outcome in [1], in test [2], in [3], in test [4], in test [5] and in test [6] was inactive. Also, the compound was classed as inactive in [7], in test [8] and in test [9].

Take `CC(C)CCCCCOC(=O)CS`: the result in [1], in test [2], in test [3], in test [4], in [5] and in test [6] was inactive. For the same compound, the call in [7], in [10] and in test [9] was inactive.

On to `CCCCCCCC(=O)OCC(COC(=O)CCCCCCC)OC(=O)CCCCCCC`, for which the call in [1], in test [2], in test [3], in test [4], in [5] and in test [6] was inactive. Also, the outcome in [7], in test [10] and in test [9] was inactive.

`CCCCCCO`: the outcome in test [1], in [2], in test [3], in [4], in [5] and in test [6] was inactive. The result in test [7], in test [10] and in test [9] was inactive.

On to `CCN(CC)c1cccc(C)c1`, for which the compound was called inactive in [1], in test [2], in test [3], in [4], in [5] and in test [6]. In addition, the outcome in [7], in test [10] and in test [9] was inactive.

Consider `O=S(=O)(O)c1ccc(N=Nc2c(O)ccc3ccccc23)cc1`, for which the outcome in test [1], in test [2], in test [3], in test [4], in test [5] and in test [7] was inactive. Besides, the compound was classed as inactive in test [8] and in test [9]. For the same compound, the AC50 in test [6] was 1.3 µM (active).

Regarding `CCNc1nc(NC(C)(C)C)nc(OC)n1`, the compound was called inactive in [1], in test [2], in test [3], in test [4], in [5] and in [6]. Besides, the compound was classed as inactive in test [7], in test [10] and in [9].

Regarding `O=C(O)CCC(=O)O`, the result in test [1], in test [2], in test [3], in [4], in [5] and in [6] was inactive. Also, the compound was called inactive in test [7], in [10] and in test [9].

`Clc1cccnc1`: the call in test [1], in [2], in test [3], in [4], in test [5] and in [6] was inactive. Moreover, the outcome in [7], in test [8] and in [9] was inactive.

As for `O=C(Cl)c1c(Cl)c(Cl)c(C(=O)Cl)c(Cl)c1Cl`, the compound was classed as inactive in test [1], in [2], in test [3], in test [4], in test [5] and in [6]. The compound was classed as inactive in test [7], in test [10] and in [9].

For the compound `CCCCOCCOC(=O)COc1ccc(Cl)cc1Cl`, the AC50 in test [1] was 10.8 µM (active). For the same compound, the call in test [2], in test [3], in test [4], in [5], in test [6] and in [7] was inactive. In addition, the result in test [10] and in test [9] was inactive.

Turning to `COc1cc(O)c(C(=O)c2ccccc2)cc1S(=O)(=O)O`, the compound was classed as inactive in [1], in test [2], in test [3], in test [4], in test [5] and in [6]. Also, the compound was classed as inactive in test [7], in [10] and in [9].

Consider `O=C1c2ccccc2C(=O)c2cc(S(=O)(=O)O)ccc21`, for which the outcome in test [1], in [2], in test [3], in test [4], in test [5] and in test [6] was inactive. In addition, the call in test [7], in [8] and in [9] was inactive.

`CC(=O)OC1CCCCC1C(C)(C)C` (centres undefined): the call in [1], in test [2], in test [3], in test [4], in test [5] and in test [6] was inactive. In addition, the compound was classed as inactive in test [7], in test [10] and in test [9].

With `CC(=O)OCCc1ccccc1`, the compound was classed as inactive in [1], in test [2], in test [3], in test [4], in test [5] and in [6]. In addition, the outcome in [7], in test [8] and in [9] was inactive.

`Fc1ccc(Br)cc1`: the call in test [1], in test [2], in [3], in test [4], in test [5] and in [6] was inactive. Moreover, the compound was classed as inactive in test [7], in [8] and in [9].

For the compound `N#Cc1ccc(C2CCCc3cncn32)cc1` (centres undefined), the AC50 in [1] is 0.829 µM (active). The compound was classed as inactive in test [2], in test [3], in test [4], in test [5], in [6] and in [7]. Also, the compound was called inactive in test [8] and in test [9].

For `CCCCC(=O)O`, the compound was called inactive in test [1], in [2], in test [3], in test [4], in test [5] and in test [6]. For the same compound, the compound was classed as inactive in [7], in test [8] and in [9].

`Cn1ccnc1`: the result in [1], in [2], in test [3], in test [4], in [5] and in [6] was inactive. The compound was classed as inactive in [7], in test [8] and in [9].

Consider `CCc1cccc(C)c1N`, for which the compound was classed as inactive in [1], in test [2], in test [3], in [4], in [5] and in test [6]. For the same compound, the call in test [7], in test [8] and in [9] was inactive.

On to `O=C(O)c1cc(O)c2ccccc2c1O`, for which the result in test [1], in test [2], in test [4], in [7] and in test [8] was inactive. Further, the AC50 in test [3] is 5.04 µM (active); in [5], 42.5 µM (active); in test [6], 0.0305 µM (active); in test [9] it was 22.8 µM (active).

The record behind these values is PubChem BioAssay (EPA / NIEHS).
